Source: PubChem
Wnt bcat act – activates Wnt/beta-catenin signaling in a reporter cell assay | activator, plate reader | activation, % at 9.35 µM | 300,000 compounds, 1.2% hits | AID 743398; in the data active means activation above about 30%, passing the limit was not always enough; inconclusive means no clear call, values can overlap the other calls;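 further: 0% = neutral control wells and 100% = positive control wells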
esBAF inh – blocks esBAF chromatin remodeling in mouse ES cells; Bmi1-luciferase knock-in reporter, 24 h; 100% = twice the neutral-well signal; reporter increase, % at 12.5 µM; 350,000 compounds, 2% hits; AID 602393; in the data active means activation above about 40%; inconclusive means no clear call, values can overlap the other calls;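 further: 0% = median of the plate's neutral control wells and 100% = double that signal; a rise in the Bmi1 reporter signal indicates esBAF inhibition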
A3G deaminase – blocks human APOBEC3G single-stranded DNA deamination | recombinant A3G, ssDNA deamination FAM/TAMRA fluorescence | AID 493012 | 330,000 compounds, 0.28% hits | inhibition, % at 20 µM | Q9HC16;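 active means inhibition of at least 40% at 20 µM, with no more than 30% in the related APOBEC3A deaminase screen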;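 further: plate controls were DMSO wells with A3G for no effect and wells lacking A3G enzyme for full effect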
Target sequence (Q9HC16 whole entry, looked up): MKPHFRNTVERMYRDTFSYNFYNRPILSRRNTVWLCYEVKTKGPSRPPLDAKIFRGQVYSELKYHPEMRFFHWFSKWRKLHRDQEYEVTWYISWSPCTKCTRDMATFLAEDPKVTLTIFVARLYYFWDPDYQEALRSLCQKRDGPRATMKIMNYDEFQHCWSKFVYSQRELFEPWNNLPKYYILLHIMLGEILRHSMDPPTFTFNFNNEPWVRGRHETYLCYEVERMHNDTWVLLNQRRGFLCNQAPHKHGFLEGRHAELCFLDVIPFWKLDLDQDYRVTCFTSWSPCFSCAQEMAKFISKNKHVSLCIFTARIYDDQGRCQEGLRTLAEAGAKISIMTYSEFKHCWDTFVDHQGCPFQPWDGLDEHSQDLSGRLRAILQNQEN
PHOSPHO1 inh – inhibitors of human PHOSPHO1 phosphatase | recombinant PHOSPHO1, absorbance phosphatase assay | AID 1565 | inhibition, % at 13.3 µM | 290,000 compounds, 1.1% hits; in the data active means inhibition above about 60%
Target sequence (Q8TCT1 whole entry, looked up): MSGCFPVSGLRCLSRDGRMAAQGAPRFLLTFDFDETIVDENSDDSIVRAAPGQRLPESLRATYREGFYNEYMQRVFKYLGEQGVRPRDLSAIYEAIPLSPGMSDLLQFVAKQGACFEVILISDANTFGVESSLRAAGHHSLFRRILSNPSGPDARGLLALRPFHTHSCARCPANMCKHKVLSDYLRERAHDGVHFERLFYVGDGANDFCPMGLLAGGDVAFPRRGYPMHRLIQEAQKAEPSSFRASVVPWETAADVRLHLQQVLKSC
MITF TRPM1 HTS – increases MITF-driven TRPM1 promoter luciferase signal; SK-MEL-5 TRPM1-promoter luciferase, 24 h; % of positive control, neutral wells = 0; activation, % at 12.5 µM; 300,000 compounds, 0.75% hits; AID 588334;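 active means mean activation of at least 80% with every replicate also reaching 80%; inconclusive means mean reaches 80% but some replicate falls short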;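 further: 0% = neutral control wells and 100% = parthenolide positive control wells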
A3A deaminase – human APOBEC3A DNA deaminase inhibition | inhibition, % at 20 µM | AID 493011 | 330,000 compounds, 0.41% hits | recombinant A3A, FAM/TAMRA ssDNA deamination fluorescence | P31941;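 active means at least 40% inhibition at 20 µM here, with at most 30% in a related deaminase screen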;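 further: plate controls were A3A with DMSO for no effect and wells lacking A3A enzyme for full effect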
* hit, by the source's call; ? = inconclusive; . = no result given. A selection: hits, their analogues and other compounds. The true share with any hit is near 3.6%.

SMILES	Wnt bcat act	esBAF inh	A3G deaminase	PHOSPHO1 inh	MITF TRPM1 HTS	A3A deaminase
CCCCc1ccc(NC(=S)Nc2cccnc2)cc1	1	.	-6	-15	1	-3
O=C(Nc1cccc(OC(=O)c2ccco2)c1)c1ccco1	9	7	-4	50	.	-1
S=c1[nH]nc(CSc2nc3ccccc3s2)n1C1CCCCC1	.	.	6	96*	8	-1
COCC(=O)Nc1ccc2c(c1)[C@@H]1C[C@@H](CC(=O)N3CCN(C)CC3)O[C@@H](CO)[C@@H]1O2	.	-2	.	.	.	.
O=C(NC(=S)Nc1ccccc1F)c1ccc(Br)o1	0	49*	-4	42	34	0
O=C(C[C@@H]1CC[C@@H](NC(=O)NC2CCCCC2)[C@@H](CO)O1)NCc1ccccc1	.	-1	.	.	.	.
CCCNC(=O)C[C@H]1C[C@@H]2c3cc(NC(=O)CN(C)C)ccc3O[C@@H]2[C@@H](CO)O1	.	1	.	.	.	.
C[C@@H]1CN([C@@H](C)CO)S(=O)(=O)c2ccc(/C=C/c3ccccc3)cc2O[C@H]1CN(C)C(=O)Nc1cccc(F)c1	.	0	.	.	.	.
COc1ccccc1CNC(=O)c1cc(-c2ccccc2)nn1Cc1cc(C)no1	3	9	-1	.	8	-2
C[C@@H]1CN([C@@H](C)CO)C(=O)c2cc(NC(=O)CCN3CCOCC3)ccc2O[C@H]1CN(C)Cc1ccc(Oc2ccccc2)cc1	.	0	.	.	.	.
CCn1c(SCC(=O)c2cccs2)nnc1-c1cccs1	.	38	0	70*	-9	-1
Cc1noc(C)c1NC(=O)Nc1cccc2c1O[C@@H](CN(C)Cc1ccccc1)[C@H](C)CN([C@H](C)CO)C2=O	.	5	.	.	.	.
O=C(CCc1ccccc1O)N/N=C/c1ccc(Sc2cccc3cccnc23)o1	-2	-2	-5	98*	.	-2
N#Cc1ccc(-c2csc(-c3ccno3)n2)cc1	-1	.	-10	-3	.	-2
CCOc1ccc(-c2nc(CSc3nnc(N)s3)cs2)cc1OC	.	47*	-4	-43	50	-4
COc1ccc2nc(/N=C(\N)NC(=O)C(C)(C)C)nc(C)c2c1	.	48*	1	-10	78	1
CCOC(=O)C1CCCN(C(=O)C2CCN(S(=O)(=O)CC)CC2)C1 (stereo not drawn)	0	-5	-2	60*	-37	2
COc1ccc(/C=N/N2CCN(c3ccccc3OC)CC2)cc1OC	.	10	1	18	31	0
CC(=O)Nc1sc(N)nc1-c1ccccc1	-2	3	-7	80*	3	-2
CCCc1cc(C(=O)Nc2cc(C)ccc2O)no1	-11	57*	-10	28	71	-4
CN(C)S(=O)(=O)c1ccc(C(=O)Nc2nc3ccccc3[nH]2)cc1	13	66*	-10	2	62	3
O=C(CSc1nnc(-c2ccc(O)cc2)o1)Nc1ccccc1	34*	18	-9	35	45	-4
O=C(C1CCOCC1)N1C[C@H]2[C@@H](c3ccccc31)[C@@H](CO)N2Cc1ccccc1Cl	.	-7	.	.	.	.
COc1cccc(C#Cc2cnc3c(c2)C(=O)N([C@H](C)CO)C[C@@H](C)[C@H](CN(C)C(C)=O)O3)c1	.	-5	.	.	.	.
CC(C)CNC(=S)NNC(=O)c1csc2c1CCC(C)C2 (stereo not drawn)	.	8	-3	84*	-3	0
SMILES	Wnt bcat act	esBAF inh	A3G deaminase	PHOSPHO1 inh	MITF TRPM1 HTS	A3A deaminase
CN(CCOc1ccccc1)C(=O)c1ccc2c(c1)OCO2	-2	43*	-8	.	68	-3
COc1ccccc1NC(=O)c1ccc2nsnc2c1	26	37	-11	45	91*	-3
N#C[C@H]1[C@@H](c2ccccc2)[C@@H](CO)N1C(=O)c1ccccc1F	.	-2	.	.	.	.
Cn1cc([N+](=O)[O-])cc1-c1nc2ccccc2n1C	1	2	-6	36	.	-7
Cc1ccc(-c2cnc3c(c2)C(=O)N([C@H](C)CO)C[C@H](C)[C@H](CN(C)C(=O)c2ccc(F)cc2)O3)cc1	.	-5	.	.	.	.
c1ccc(Sc2ccncc2)cc1	-1	-5	.	.	.	.
Cc1ccc(CNC(=O)c2cc(-c3ccccc3)nn2Cc2cc(C)no2)cc1	1	?	0	.	125*	0
CC1(C)CC(N=c2cc(-c3ccccc3)oc3ccc(Cl)cc23)CC(C)(C)N1	9	.	.	-44	-52	.
Cc1nc(NCCc2ccccc2)sc1C(=O)N(C)C	8	41*	0	-139	41	-1
Nc1ccc(N=Nc2ccccc2)cc1[N+](=O)[O-]	-4	62*	.	.	41	.
C[C@@H]1CN([C@@H](C)CO)C(=O)Cc2cc(NS(=O)(=O)c3cn(C)cn3)ccc2O[C@@H]1CN(C)S(=O)(=O)c1cccs1	.	-4	.	.	.	.
O=C(/C=C/c1cccs1)c1ccc([N+](=O)[O-])cc1	-8	0	-7	4	22	-6
C[C@H]1CN([C@@H](C)CO)C(=O)CCCn2cc(nn2)CO[C@H]1CN(C)S(=O)(=O)c1cn(C)cn1	.	-2	.	.	.	.
Cc1noc(C)c1NC(=O)N(C)C[C@@H]1OCCCC[C@H](C)Oc2ccc(NC(=O)Nc3cccc4ccccc34)cc2C(=O)N([C@H](C)CO)C[C@@H]1C	.	9	.	.	.	.
CN(C)Cc1cn(CC[C@@H]2CC[C@H](NS(=O)(=O)c3ccccc3)[C@@H](CO)O2)nn1	.	-4	.	.	.	.
Cc1csc(NC(=O)CSc2ncnc3ccccc23)n1	1	-1	-7	63*	12	-2
Cc1nc2ccc(NC(=O)Cc3cccs3)cc2s1	61*	71*	2	-14	88*	2
Cc1ccc(-n2nnc(-c3nccs3)n2)cc1	-5	-73	-5	26	-56	2
CC(=O)N1[C@H](C(=O)NCCCN(C)C)[C@@H](CO)[C@@H]2Cn3c(ccc(-c4cccc(F)c4)c3=O)[C@@H]21	.	-2	.	.	.	.
O=C(NCC1CC1)[C@H]1[C@H](CO)[C@H]2Cn3c(ccc(-c4cccnc4)c3=O)[C@H]2N1C(=O)NC1CCCC1	.	3	.	.	.	.
C[C@H](CO)N1C[C@H](C)[C@@H](CN(C)Cc2ccc(C(=O)O)cc2)OCCCC[C@H](C)Oc2ccc(NS(=O)(=O)c3ccc(F)cc3)cc2C1=O	.	4	.	.	.	.
O=C(COc1ccc2c(c1)CCC2)N1CCc2ccccc21	60*	78*	-5	-7	.	-4
O=S(=O)(Cc1nc2ccccc2s1)c1ccccc1	5	57*	-7	11	53	-3
O=c1oc(CCCO)cc2ccc(C#Cc3ccsc3)cc12	46*	67*	-4	.	121*	3
Clc1cccc(Cl)c1CSc1nnc(/C=C/c2ccccc2)o1	.	7	-7	66*	15	-4
COCCSc1nnc(NC(=O)c2ccc3c(c2)OCO3)s1	47*	.	-6	8	38	-2
